# Assay results reported in PubChem BioAssay (NCI).
# About 83,000 compounds went through this panel and 20% of them were active in at least one assay; those are over-represented in the sample as a whole.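 How to read the values: 0–100, growth inhibition (40 = 60% inhibited); 0, no net growth; -100 to 0, cell death (-40 = 40% of starting cells died; -100 = all dead).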 Activity calls are given as the source filed them. Rule for the calls: active = growth percent below 10; inactive = the rest.
# Test system: HCT-15 colon
# Test: NCI-60 one-dose screen, 48 h (100 = growth as untreated, 0 = no growth, -100 = all killed)
# Settings: 10 µM
row,Compound,growth
1,COc1cc(-c2cc(/C=C3\C(=O)Nc4cc(Cl)ccc43)[nH]n2)cc(OC)c1OC,13.6% (inactive)
2,CCCCCCc1cc(N=Nc2ccc(S(=O)(=O)Nc3cc(C)nc(C)n3)cc2)c(O)cc1O,103% (inactive)
3,N#CC1=C(Nc2ccccc2Cl)SC(c2ccccc2O)NC1=O (centres undefined),119% (inactive)
4,COc1cc(-c2nc(Nc3nc4ccccc4s3)[nH]c(=O)c2C#N)cc(OC)c1O,107% (inactive)
5,CCCCCCCCCCCCCCCCCCOCC(COCCOCC[N+]1(CCCCCC(=O)[O-])CCCC1)Oc1ncccn1 (centres undefined),56.3% (inactive)
6,COc1ccc(C2=NN(C(=O)c3ccc(S(C)(=O)=O)cc3)C(c3ccc(OC)c(OC)c3)C2)c(OC)c1 (centres undefined),99.4% (inactive)
7,COc1ccccc1CNCCCN1C(=O)c2ccc3c4c(ccc(c24)C1=O)C(=O)N(CCCN)C3=O,-30.8% (active)
8,Nc1nc(N)c(NC(=O)CNc2ccc(C(=O)O)cc2)c(N)n1,112% (inactive)
9,c1ccc(CP(Cc2ccccc2)c2ccccc2)cc1,95.1% (inactive)
10,COC(=O)C1(C)Cc2cc(OC(C)=O)c(OC(C)=O)cc2N1 (centres undefined),35.6% (inactive)
11,CC(=O)OCc1cc(-c2nc3ccccc3[nH]c2=O)nn1-c1ccc(Cl)cc1,88% (inactive)
12,CC(=O)c1nc2ccccc2n1CCN1CCN(C)CC1,98.9% (inactive)
13,COc1ccc(-c2nn(-c3cccc(NC(=O)Nc4ccc(Cl)c(C(F)(F)F)c4)c3)cc2-c2ccncc2)cc1Cl,16.3% (inactive)
14,COc1cc(C(=O)/C=C/c2cc(-c3cc(OC)c(OC)c(OC)c3)n[nH]2)cc(OC)c1OC,3.63% (active)
15,Cc1cccc(NC2=C(C#N)C(=O)NC3(CCCC3)S2)c1,95.8% (inactive)
16,O=C1/C(=C\c2ccc(F)cc2)CN(C(=O)c2ccccc2)C/C1=C\c1ccc(F)cc1,1.64% (active)
17,COc1cc(-c2cc(/C=C3\C(=O)Nc4ccccc43)[nH]n2)cc(OC)c1OC,36.9% (inactive)
18,COc1cc(/C=C\c2cc(OC)c(OC)c(OC)c2)cc(NS(=O)(=O)c2ccc(Cl)cc2)c1OC,20% (inactive)
19,S=C1SCC(c2ccccc2)S1 (centres undefined),100% (inactive)
20,CCN(CC)Cc1cc(Nc2ccnc3cc(Cl)ccc23)ccc1OC,56.4% (inactive)

row,Compound,growth
1,COC(=O)C(C(C[N+](=O)[O-])c1ccccc1)=P(c1ccccc1)(c1ccccc1)c1ccccc1 (centres undefined),88.9% (inactive)
2,O=S(=O)(NCCCNc1nccc(-c2c(-c3ccc(F)cc3)nc3sccn23)n1)c1ccc2ccccc2c1,35.1% (inactive)
3,CC(=O)N1N=C(c2ccc(Cl)cc2)CC1c1sc(Cl)nc1Cl (centres undefined),96.3% (inactive)
4,O=c1[nH]c2ccc(Cl)cc2c2ccccc12,93.3% (inactive)
5,COc1ccc(NC2=NC(C)(CO)CS2)cc1 (centres undefined),90.3% (inactive)
6,N#Cc1ncc(Br)c(NC2CCCCCC2)n1,92.3% (inactive)
7,O=C(Nc1cccc(-n2cc(-c3ccncc3)c(-c3cc(O)cc(Cl)c3)n2)c1)Nc1ccc(Cl)c(C(F)(F)F)c1,5.79% (active)
8,Nc1ncn(C2OC(CO)C(O)C2O)c(=O)n1 (centres undefined),-15.3% (active)
9,O=C(Nc1nc(-c2ccccc2Cl)cs1)c1cc(-c2ccc(Cl)cc2)nc2ccc(Cl)cc12,8.89% (active)
10,Nc1c(C(=O)Nc2cccc(F)c2)sc2nc3c(cc12)C(=O)CCC3,25.8% (inactive)
11,COc1ccc(-c2cc(/C=C3\C(=O)Nc4ccc(Cl)cc43)[nH]n2)cc1OC,77.5% (inactive)
12,O=C1CC[C@@H]2CCCC[C@@H]2C1,113% (inactive)
13,COc1ccc2c(c1)O/C(=C\c1ccc([N+](=O)[O-])s1)C2=O,0.318% (active)
14,Nc1nc(N)c2c(ccc3nccc32)[nH]1,46.9% (inactive)
15,Nc1cc2c(cc1Cl)-c1ccc([N+](=O)[O-])cc1/C2=N\O,62.9% (inactive)
16,COc1cc(-c2cc(/C=C/C(=O)c3ccc4c(c3)OCO4)[nH]n2)cc(OC)c1OC,63.9% (inactive)
17,COc1ccc(Cl)cc1C(=O)Nc1nc2ccc(Cl)cc2s1,86.5% (inactive)
18,Cc1cc2c(C)c3cc(C)c(N)cc3nc2cc1N,24.8% (inactive)
19,O=c1oc2cc(OS(=O)(=O)c3ccccc3)ccc2c2c1CCCCC2,42.2% (inactive)
